# Assay results taken from ChEMBL document CHEMBL2218924, “A broad activity screen in support of a chemogenomic map for kinase signalling research and drug discovery” (Biochem J, 2013).
# Experiments:
# [1] = target: Mitogen-activated protein kinase 14 (Homo sapiens) (UniProt Q16539); conditions: at 1 µM
# [2] = target: Mitogen-activated protein kinase 14 (Homo sapiens) (UniProt Q16539); conditions: at 10 µM
# [3] = target: T1, Mitogen-activated protein kinase 12 (Homo sapiens) (UniProt P53778); conditions: at 1 µM
# T1 sequence (whole entry): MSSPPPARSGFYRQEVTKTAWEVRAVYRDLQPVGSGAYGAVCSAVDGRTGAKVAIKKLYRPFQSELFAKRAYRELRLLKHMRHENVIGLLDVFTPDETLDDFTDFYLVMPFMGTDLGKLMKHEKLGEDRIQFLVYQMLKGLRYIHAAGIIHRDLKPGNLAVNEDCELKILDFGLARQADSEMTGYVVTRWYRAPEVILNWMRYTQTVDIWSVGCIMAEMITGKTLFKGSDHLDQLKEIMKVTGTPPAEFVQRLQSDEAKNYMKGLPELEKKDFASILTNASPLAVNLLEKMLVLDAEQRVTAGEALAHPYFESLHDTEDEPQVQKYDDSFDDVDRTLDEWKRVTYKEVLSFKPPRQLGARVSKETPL
# [4] = target: T1, Mitogen-activated protein kinase 12 (Homo sapiens); conditions: at 10 µM
# [5] = target: T2, Serine/threonine-protein kinase Sgk3 (Homo sapiens) (UniProt Q96BR1); conditions: at 1 µM
# T2 sequence (whole entry): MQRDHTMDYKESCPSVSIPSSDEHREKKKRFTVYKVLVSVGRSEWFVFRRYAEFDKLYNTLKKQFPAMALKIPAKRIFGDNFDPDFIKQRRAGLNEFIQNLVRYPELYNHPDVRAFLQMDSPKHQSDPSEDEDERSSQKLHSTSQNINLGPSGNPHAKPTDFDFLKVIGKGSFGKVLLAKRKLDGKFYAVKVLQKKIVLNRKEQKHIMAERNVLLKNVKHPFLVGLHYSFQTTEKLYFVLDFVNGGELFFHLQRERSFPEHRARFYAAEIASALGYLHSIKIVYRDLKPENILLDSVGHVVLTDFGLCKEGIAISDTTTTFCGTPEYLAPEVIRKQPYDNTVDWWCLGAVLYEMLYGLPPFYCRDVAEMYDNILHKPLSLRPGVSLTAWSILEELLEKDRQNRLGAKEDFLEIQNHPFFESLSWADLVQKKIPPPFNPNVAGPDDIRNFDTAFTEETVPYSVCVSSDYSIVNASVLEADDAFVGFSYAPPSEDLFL
# [6] = target: Mitogen-activated protein kinase 11 (Homo sapiens) (UniProt Q15759); conditions: at 1 µM
# [7] = target: Mitogen-activated protein kinase 11 (Homo sapiens) (UniProt Q15759); conditions: at 10 µM
# [8] = target: T3, Mitogen-activated protein kinase 13 (Homo sapiens) (UniProt O15264); conditions: at 1 µM
# T3 sequence (whole entry): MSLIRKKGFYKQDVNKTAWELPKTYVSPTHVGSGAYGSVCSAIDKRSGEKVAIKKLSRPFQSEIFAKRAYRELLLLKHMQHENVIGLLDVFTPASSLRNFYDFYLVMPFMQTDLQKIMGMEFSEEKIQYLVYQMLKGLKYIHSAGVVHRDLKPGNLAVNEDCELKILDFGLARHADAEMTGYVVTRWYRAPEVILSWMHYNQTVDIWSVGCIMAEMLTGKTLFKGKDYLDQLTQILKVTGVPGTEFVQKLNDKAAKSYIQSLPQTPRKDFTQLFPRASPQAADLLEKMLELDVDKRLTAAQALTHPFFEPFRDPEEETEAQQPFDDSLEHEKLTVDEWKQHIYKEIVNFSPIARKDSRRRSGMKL
# [9] = target: T3, Mitogen-activated protein kinase 13 (Homo sapiens); conditions: at 10 µM
# [10] = target: T4, Serine/threonine-protein kinase Sgk1 (Homo sapiens) (UniProt O00141); conditions: at 1 µM
# T4 sequence (whole entry): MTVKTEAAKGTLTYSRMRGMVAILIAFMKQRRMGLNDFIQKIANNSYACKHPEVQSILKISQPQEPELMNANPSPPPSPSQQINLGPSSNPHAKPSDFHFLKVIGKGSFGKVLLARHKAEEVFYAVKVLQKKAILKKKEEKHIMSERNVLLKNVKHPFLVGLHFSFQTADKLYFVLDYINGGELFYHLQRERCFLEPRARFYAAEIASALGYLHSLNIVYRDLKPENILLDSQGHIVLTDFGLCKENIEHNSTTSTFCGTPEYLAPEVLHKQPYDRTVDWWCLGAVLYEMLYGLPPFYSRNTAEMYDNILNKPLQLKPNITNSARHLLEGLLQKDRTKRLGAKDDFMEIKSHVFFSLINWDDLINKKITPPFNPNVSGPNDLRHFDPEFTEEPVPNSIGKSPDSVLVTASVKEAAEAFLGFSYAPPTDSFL
# [11] = target: T4, Serine/threonine-protein kinase Sgk1 (Homo sapiens); conditions: at 10 µM
# [12] = target: T5, Serine/threonine-protein kinase Sgk2 (Homo sapiens) (UniProt Q9HBY8); conditions: at 1 µM
# T5 sequence (whole entry): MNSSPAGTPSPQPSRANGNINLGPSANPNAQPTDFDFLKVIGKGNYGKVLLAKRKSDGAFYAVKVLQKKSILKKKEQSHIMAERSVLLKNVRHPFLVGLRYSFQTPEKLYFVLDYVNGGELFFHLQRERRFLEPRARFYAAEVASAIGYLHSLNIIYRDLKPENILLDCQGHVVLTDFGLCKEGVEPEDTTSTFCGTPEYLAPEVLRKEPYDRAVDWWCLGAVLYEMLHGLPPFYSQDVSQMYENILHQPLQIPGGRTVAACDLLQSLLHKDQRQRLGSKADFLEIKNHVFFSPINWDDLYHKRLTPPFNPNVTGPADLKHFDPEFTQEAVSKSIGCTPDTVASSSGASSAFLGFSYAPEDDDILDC
# [13] = target: T5, Serine/threonine-protein kinase Sgk2 (Homo sapiens); conditions: at 10 µM
# [14] = target: T2, Serine/threonine-protein kinase Sgk3 (Homo sapiens); conditions: at 10 µM
# [15] = target: Serine/threonine-protein kinase SIK1 (Homo sapiens) (UniProt P57059); conditions: at 1 µM
# [16] = target: Serine/threonine-protein kinase SIK1 (Homo sapiens) (UniProt P57059); conditions: at 10 µM
# [17] = target: SRSF protein kinase 1 (Homo sapiens) (UniProt Q96SB4); conditions: at 1 µM
# [18] = target: SRSF protein kinase 1 (Homo sapiens) (UniProt Q96SB4); conditions: at 10 µM
# [19] = target: SRSF protein kinase 2 (Homo sapiens) (UniProt P78362); conditions: at 1 µM
# [20] = target: SRSF protein kinase 2 (Homo sapiens) (UniProt P78362); conditions: at 10 µM
# Sequence of SRSF protein kinase 1 (Homo sapiens) (Q96SB4 whole entry): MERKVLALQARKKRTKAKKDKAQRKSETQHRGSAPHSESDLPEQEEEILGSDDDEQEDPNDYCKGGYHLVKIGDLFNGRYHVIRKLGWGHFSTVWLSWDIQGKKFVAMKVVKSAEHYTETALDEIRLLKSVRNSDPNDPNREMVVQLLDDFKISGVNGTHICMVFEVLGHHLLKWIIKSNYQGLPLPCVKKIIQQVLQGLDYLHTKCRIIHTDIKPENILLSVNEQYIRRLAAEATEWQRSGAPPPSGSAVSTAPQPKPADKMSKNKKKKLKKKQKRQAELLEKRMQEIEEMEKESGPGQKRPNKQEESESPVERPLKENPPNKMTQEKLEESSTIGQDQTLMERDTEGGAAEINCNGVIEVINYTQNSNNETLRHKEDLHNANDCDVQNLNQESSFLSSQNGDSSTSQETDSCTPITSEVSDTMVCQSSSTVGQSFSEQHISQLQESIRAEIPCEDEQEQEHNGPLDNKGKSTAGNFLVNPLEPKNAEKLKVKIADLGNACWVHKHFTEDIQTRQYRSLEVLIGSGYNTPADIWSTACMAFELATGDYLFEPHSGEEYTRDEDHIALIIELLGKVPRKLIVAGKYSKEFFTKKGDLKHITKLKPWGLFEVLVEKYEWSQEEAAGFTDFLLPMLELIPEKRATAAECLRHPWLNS
# Sequence of Serine/threonine-protein kinase SIK1 (Homo sapiens) (P57059 whole entry): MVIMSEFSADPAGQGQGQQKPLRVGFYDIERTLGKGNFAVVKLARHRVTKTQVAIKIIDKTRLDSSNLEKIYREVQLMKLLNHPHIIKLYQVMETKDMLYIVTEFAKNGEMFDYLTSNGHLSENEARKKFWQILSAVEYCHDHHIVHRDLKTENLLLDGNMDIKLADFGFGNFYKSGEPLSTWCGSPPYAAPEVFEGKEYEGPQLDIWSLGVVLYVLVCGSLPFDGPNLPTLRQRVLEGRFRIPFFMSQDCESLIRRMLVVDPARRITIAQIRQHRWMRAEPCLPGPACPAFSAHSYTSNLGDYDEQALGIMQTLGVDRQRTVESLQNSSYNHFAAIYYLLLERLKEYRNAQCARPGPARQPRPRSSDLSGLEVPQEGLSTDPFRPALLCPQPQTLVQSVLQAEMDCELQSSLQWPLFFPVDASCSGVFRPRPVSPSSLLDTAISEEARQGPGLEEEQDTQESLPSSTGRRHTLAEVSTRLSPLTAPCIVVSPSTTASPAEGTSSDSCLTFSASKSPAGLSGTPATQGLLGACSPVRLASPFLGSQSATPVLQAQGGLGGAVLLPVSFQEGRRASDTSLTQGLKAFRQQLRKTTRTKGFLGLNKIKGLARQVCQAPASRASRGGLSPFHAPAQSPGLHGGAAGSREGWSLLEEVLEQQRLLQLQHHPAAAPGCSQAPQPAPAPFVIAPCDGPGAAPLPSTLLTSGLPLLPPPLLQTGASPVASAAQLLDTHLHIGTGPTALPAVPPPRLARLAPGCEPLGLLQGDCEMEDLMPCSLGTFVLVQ
# Sequence of SRSF protein kinase 2 (Homo sapiens) (P78362 whole entry, looked up): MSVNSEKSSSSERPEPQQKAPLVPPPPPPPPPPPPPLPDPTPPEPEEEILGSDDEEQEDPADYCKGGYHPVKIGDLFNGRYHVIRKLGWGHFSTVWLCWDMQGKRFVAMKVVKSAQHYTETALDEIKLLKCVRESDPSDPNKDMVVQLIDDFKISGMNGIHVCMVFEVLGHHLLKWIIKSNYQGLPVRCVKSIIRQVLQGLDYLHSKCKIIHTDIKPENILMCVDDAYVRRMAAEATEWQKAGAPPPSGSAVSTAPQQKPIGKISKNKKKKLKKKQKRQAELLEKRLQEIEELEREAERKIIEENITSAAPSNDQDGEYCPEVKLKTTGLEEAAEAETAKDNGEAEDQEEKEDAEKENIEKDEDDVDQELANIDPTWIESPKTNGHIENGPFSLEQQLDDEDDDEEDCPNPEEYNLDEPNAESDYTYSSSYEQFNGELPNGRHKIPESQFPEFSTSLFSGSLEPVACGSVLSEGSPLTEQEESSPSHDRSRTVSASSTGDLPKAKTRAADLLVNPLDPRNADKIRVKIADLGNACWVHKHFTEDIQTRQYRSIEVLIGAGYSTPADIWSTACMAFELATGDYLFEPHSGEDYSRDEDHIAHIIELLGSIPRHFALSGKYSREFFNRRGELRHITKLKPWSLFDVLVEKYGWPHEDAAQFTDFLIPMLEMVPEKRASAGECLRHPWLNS
# Sequence of Mitogen-activated protein kinase 14 (Homo sapiens) (Q16539 whole entry): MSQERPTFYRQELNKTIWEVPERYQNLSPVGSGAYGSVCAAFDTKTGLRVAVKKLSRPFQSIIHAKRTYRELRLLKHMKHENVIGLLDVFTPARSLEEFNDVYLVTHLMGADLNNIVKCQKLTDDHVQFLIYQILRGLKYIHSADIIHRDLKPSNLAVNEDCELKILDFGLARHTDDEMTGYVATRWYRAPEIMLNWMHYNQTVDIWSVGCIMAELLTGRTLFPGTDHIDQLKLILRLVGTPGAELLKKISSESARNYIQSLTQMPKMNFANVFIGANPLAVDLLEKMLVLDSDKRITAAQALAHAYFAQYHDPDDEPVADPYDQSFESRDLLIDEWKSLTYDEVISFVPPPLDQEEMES
# Sequence of Mitogen-activated protein kinase 11 (Homo sapiens) (Q15759 whole entry): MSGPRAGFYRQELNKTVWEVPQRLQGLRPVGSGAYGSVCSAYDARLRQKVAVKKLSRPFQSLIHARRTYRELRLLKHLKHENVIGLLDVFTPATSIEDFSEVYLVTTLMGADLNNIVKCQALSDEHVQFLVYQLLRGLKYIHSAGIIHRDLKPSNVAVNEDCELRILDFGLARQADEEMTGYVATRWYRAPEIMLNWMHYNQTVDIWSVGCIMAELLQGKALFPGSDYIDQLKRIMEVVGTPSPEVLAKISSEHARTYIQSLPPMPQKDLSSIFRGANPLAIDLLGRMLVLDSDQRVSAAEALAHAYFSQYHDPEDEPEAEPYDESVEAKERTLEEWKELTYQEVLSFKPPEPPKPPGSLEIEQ
compound,measurement,setting,value
Oc1ccc(-c2nc(-c3ccc(F)cc3)c(-c3ccncc3)[nH]2)cc1,residual activity,[1],1%
same,residual activity,[2],1%
same,residual activity,[3],112%
same,residual activity,[4],67%
same,residual activity,[5],109%
CC(C)c1nn(-c2c(Cl)cccc2Cl)c2nc(Cc3ccc(OCCO)cc3)[nH]c(=O)c12,residual activity,[3],105%
same,residual activity,[4],101%
O=C1NC(=O)C(c2cn(CCCn3ccnc3)c3ccccc23)=C1Nc1ccccc1,residual activity,[3],104%
same,residual activity,[4],100%
O=C1Nc2ccc3ncsc3c2/C1=C/c1c[nH]cn1,residual activity,[1],80%
same,residual activity,[2],74%
same,residual activity,[6],71%
same,residual activity,[7],35%
same,residual activity,[3],50%
same,residual activity,[4],16%
same,residual activity,[8],62%
same,residual activity,[9],24%
same,residual activity,[10],31%
same,residual activity,[11],7%
same,residual activity,[12],12%
same,residual activity,[13],5%
same,residual activity,[5],73%
same,residual activity,[14],21%
same,residual activity,[15],49%
same,residual activity,[16],43%
same,residual activity,[17],102%
same,residual activity,[18],101%
same,residual activity,[19],104%
CN[C@@H]1C[C@H]2O[C@@](C)([C@@H]1OC)n1c3ccccc3c3c4c(c5c6ccccc6n2c5c31)C(=O)NC4,residual activity,[1],81%
same,residual activity,[2],79%
same,residual activity,[6],97%
same,residual activity,[7],89%
COc1cc(OC)c(/C=C2\C(=O)Nc3ccccc32)c(OC)c1,residual activity,[1],89%
same,residual activity,[2],85%
same,residual activity,[6],99%
same,residual activity,[7],92%
same,residual activity,[3],97%
same,residual activity,[4],96%
same,residual activity,[10],82%
same,residual activity,[11],86%
same,residual activity,[5],92%
same,residual activity,[14],84%
same,residual activity,[15],106%
same,residual activity,[16],93%
same,residual activity,[19],104%
same,residual activity,[20],86%
Nc1ncnc2[nH]nc(Nc3ccc(F)cc3)c12,residual activity,[3],101%
same,residual activity,[4],96%
O=[N+]([O-])/C=C/c1ccc2c(c1)OCO2,residual activity,[1],93%
same,residual activity,[2],105%
same,residual activity,[6],102%
same,residual activity,[7],110%
same,residual activity,[3],107%
same,residual activity,[4],99%
same,residual activity,[8],103%
same,residual activity,[9],98%
same,residual activity,[10],76%
same,residual activity,[11],105%
same,residual activity,[12],89%
same,residual activity,[13],66%
same,residual activity,[5],110%
same,residual activity,[14],87%
same,residual activity,[15],100%
same,residual activity,[16],112%
same,residual activity,[17],111%
same,residual activity,[18],99%
same,residual activity,[19],97%
same,residual activity,[20],98%
O=C1NC(=O)C(c2c[nH]c3ccccc23)=C1c1c[nH]c2ccccc12,residual activity,[3],99%
same,residual activity,[4],51%
CC(C)[C@H](CO)Nc1nc(Nc2cccc(Cl)c2)c2ncn(C(C)C)c2n1,residual activity,[1],88%
same,residual activity,[2],80%
same,residual activity,[6],101%
same,residual activity,[7],96%
same,residual activity,[4],98%
same,residual activity,[14],97%
same,residual activity,[15],85%
same,residual activity,[16],16%
same,residual activity,[17],52%
same,residual activity,[18],-1%
same,residual activity,[19],32%
same,residual activity,[20],2%
N#C/C(=C1/Nc2ccccc2S1)c1ccnc(NCCc2cccnc2)n1,residual activity,[3],96%
same,residual activity,[4],72%
O=C1c2ccccc2-c2nc3nnnn3nc21,residual activity,[1],111%
same,residual activity,[2],112%
same,residual activity,[6],102%
same,residual activity,[7],104%
same,residual activity,[3],130%
same,residual activity,[4],117%
same,residual activity,[8],119%
same,residual activity,[9],101%
same,residual activity,[10],146%
same,residual activity,[11],71%
same,residual activity,[17],107%
same,residual activity,[18],111%
same,residual activity,[20],101%
